# Test results: PubChem BioAssay AID493191 (Broad Institute, 2011)
# The whole screen tested about 1,300 compounds, of which about 330 (25%) were called active. These entries were drawn from the full list. Measured potencies and affinities stand elsewhere. Unmarked numbers belong to inactive results. No rule for the calls is given here.
# Assay: growth inhibition of MALME3 cells – cell-based, CellTiter-Glo, cherry-picked, orthogonal assay for MITF inhibitor project, dose response (AID 493191)
# Conditions: MALME3 melanoma viability, CellTiter-Glo luminescence, 24 h; series mostly up to 35 µM; activity change, negative = inhibition: at the top concentration
row,Compound,"activity change, negative = inhibition [%]"
1,CCN1CCc2c(sc(NC(=O)c3ccc(S(=O)(=O)N4CCCC4)cc3)c2C(=O)NC)C1,0.364
2,COc1ccc2nc(C)cc(SCC(=O)N/N=C/c3ccc(O)cc3O)c2c1,-15.7
3,COc1ccc(-c2nc(-c3ccncc3)no2)cc1OC,-2.17
4,COc1ccc(/C=N/Nc2ccccn2)cc1OC,7.25
5,COc1ccc(-c2cc(-c3ccccc3O)[nH]n2)cc1OC,14.5
6,O=C(Nc1nc2cc3c(cc2s1)OCO3)C1=COCCO1,-28.5
7,C=CCn1c(C)cc(C(=O)Cn2ncc(Cl)c(Cl)c2=O)c1C,-34.7
8,Cc1c(C#N)c(NC(=O)CCl)n(Cc2ccc(F)cc2)c1C,-31.5
9,O=C(CCC(=O)c1ccc[nH]1)c1ccc(Cl)cc1,-1.41
10,Nc1nc2n[nH]nc2c(=O)[nH]1,-21.7
11,CC(C)c1ccc(/C=C2\SC(=S)N(CCC(=O)N3CCCCC3CCO)C2=O)cc1 (configuration not stated),9.88
12,CSc1nc(N)n2nc(-c3ccccc3)cc2n1,-24.9
13,O=C(Nc1ccc2c(c1)OCCO2)c1ccoc1,-8.78
14,Cc1ccc(-c2noc(-c3ccno3)n2)cc1,-24.2
15,CC(=C/c1ccco1)/C=N/N1CCN(c2ccccc2)CC1,-19.4
16,COc1ccc2nc(C)cc(NCc3cccc(C(F)(F)F)c3)c2c1,-2.53
17,COC(=O)C1=C(CN2CCCc3ccccc32)NC(=O)NC1c1ccc(F)cc1 (configuration not stated),-1.92
18,O=C(CSCC(=O)Nc1ccccc1)N/N=C/c1c(O)ccc2ccccc12,-12.1
19,O=C(CNc1ccc2ccccc2c1)N/N=C/c1ccc([N+](=O)[O-])o1,-35.4
20,Cc1cc2oc(=O)cc(C)c2cc1NC(=O)CCC(=O)O,-2.92
21,O=[N+]([O-])c1cccc(/C=N/Nc2ncc(Br)cn2)c1,6.28
22,C=CCSC(=S)NC1CCS(=O)(=O)C1 (configuration not stated),-29.3
23,CCOC(=O)COc1ccc2ccccc2c1/C=C/[N+](=O)[O-],-18.2
24,N/C(CS(=O)(=O)c1ccccn1)=N\OC(=O)c1ccccc1Cl,-2.74

row,Compound,"activity change, negative = inhibition [%]"
1,O=C(O)/C=C/C(=O)c1ccc2c(c1)CCc1ccccc1-2,-35.3
2,C=CCN1C(=O)S/C(=C\c2ccc(N3CCOCC3)cc2C)C1=O,-19.1
3,CC(=O)Nc1cccc(-c2nnc(-c3ccccc3)o2)c1,-3.6
4,CC(=O)Nc1ccc(-c2nc3ccccc3o2)cc1,7.41
5,COc1cccc(/C=N/NC(=O)CN2CC(c3ccccc3)CC2=O)c1OC (configuration not stated),3.58
6,c1ccc(Cc2cc(-c3ccccc3)on2)cc1,5.16
7,O=C(Nc1ccc(Cl)cc1)Nc1cccc(C(=O)O)c1,-1.06
8,Cc1ccc(C(=O)Nc2cnc3ccccc3c2)cc1,-11.4
9,Cc1ccc(NC(=O)c2ccccc2)cc1,5.52
10,COc1ccc(NC(=O)NC(=O)c2ccccc2)cc1,10.3
11,CCN(CC)CCNC(=O)c1ccc(NC(=O)c2cccc(S(=O)(=O)N3c4ccccc4CC3C)c2)cc1 (configuration not stated),-17.4
12,Cc1ccc(NC(=O)c2cc(-c3cccs3)on2)cc1,4.72
13,O=[N+]([O-])/C=C\c1ccc(N2CCCC2)c(F)c1,-33.7
14,CN(C)c1ccc(C2=NOC(CN3C(=O)c4ccccc4S3(=O)=O)C2)cc1 (configuration not stated),-4.73
15,O=C(NC1CC1)C1CCN(S(=O)(=O)c2ccc(Cl)c([N+](=O)[O-])c2)CC1,-35.8
16,Cn1cccc1C(=O)NC(=O)COC(=O)c1ccc(S(C)(=O)=O)c([N+](=O)[O-])c1,-11.1
17,O=C(NCCNc1ccccc1[N+](=O)[O-])c1cc(F)c(F)cc1Cl,-1.12
18,O=C(COC(=O)c1ccc(F)c([N+](=O)[O-])c1)NC(=O)NCc1ccccc1,-8.85
19,CN(CCC#N)C(=O)COC(=O)c1ccccc1C(=O)c1ccc(Cl)c([N+](=O)[O-])c1,-28.2
20,CCC(=O)Nc1cc(C(=O)OCC(=O)c2ccccc2Cl)ccc1C,1.33
21,N/C(=N\OC(=O)Cc1cccs1)c1ccccc1,3.27
22,Cc1ccn2c(Nc3ccccc3)c(-c3ccccn3)nc2c1,-31.3
23,O=C(NC1CCCCC1)C(c1cccnc1)N(C(=O)CCl)c1cccc(Cl)c1 (configuration not stated),-10.9
24,CC1Cc2cc(-c3csc(N)n3)ccc2O1 (configuration not stated),6.44

row,Compound,"activity change, negative = inhibition [%]"
1,COc1ccccc1NS(=O)(=O)c1cc(NC(=O)c2ccc(Cl)nc2)ccc1Cl,-5.32
2,O=C(O)c1ccc(C(=O)Nc2ccc(F)cc2)cc1,-0.194
3,COc1ccc(NC(=O)c2cc(-c3ccccc3Cl)on2)cc1,1.29
4,CCOc1ccc(C(=O)Nc2cccc(C(=O)O)c2C)cc1Cl,7.12
5,CCOC(=O)c1ccc(NC(=O)c2ccc(C)c(S(=O)(=O)N3CCOCC3)c2)cc1,-8.59
6,O=C(Cc1ccccc1)Nc1ccc(NC(=O)c2ccco2)nc1,7.46
7,CCOC(=O)c1ccc(NC(=O)c2ccnn2C)cc1,7.79
8,CCOc1ccc(NC(=O)c2ccccn2)cc1,-30.9
9,O=C1c2ccccc2S(=O)(=O)N1Cc1nc2ccccc2s1,-1.34
10,Cc1ccc2nc(-c3ccncc3)[nH]c2c1,-13.6
11,Fc1ccc(-c2nnc(-c3ccc(F)cc3)o2)cc1,-8.09
12,COCCCn1[nH]c2c3c(ccc2c1=O)C(=O)c1ccccc1C3=O,-28.8
13,O=C(Nc1nc2ccsc2c(=O)s1)C1CCC1,6.31
14,CN(c1ccc(O)cc1)c1nc(O)c(C2=c3ccccc3=NC2=O)s1,-6.42
15,Cn1cc(C(=O)N/N=C/c2c(O)ccc3ccccc23)ccc1=O,-16.5
16,Cc1cccc(-c2nc(C#N)c(NCc3ccco3)o2)c1,10.1
17,O=C(NC1CCCCCC1)c1cc2ccccc2oc1=O,-3.85
18,O=C(Nc1ccccc1)C1Cc2ccccc2CN1C(=O)c1ccco1 (configuration not stated),-4.95
19,C=CCNc1nc(-c2ccccn2)nnc1-c1ccccc1,-18.7
20,COc1ccc(NC(=O)Nc2ccc(F)c(F)c2)c(OC)c1,18.8
21,CCn1c(/C=C/N(C)c2ccccc2)[n+](CC)c2ccc(Cl)cc21,-25.4
22,CCOC(=O)c1ccc2c(c1)n(CC)c(/C=C/N(C)c1ccccc1)[n+]2CC,-27.6
23,Nc1c2c(=O)oc(-c3ccccc3)cc2nn1-c1ccccc1,-0.126
24,COc1cccc(C(=O)N/N=C(/c2ccccc2)c2ccccn2)c1,-23.3

row,Compound,"activity change, negative = inhibition [%]"
1,COc1cc(C(=O)Oc2c(CN3CCOCC3)cc(Cl)c3cccnc23)cc(OC)c1OC,-44.2
2,O=c1nc(N/N=C/c2ccccn2)cn[nH]1,-15.8
3,CC(C)c1ccc(CNc2ncccn2)cc1,-7.32
4,CCCCN1CCc2c1nc1ccc(Br)cc1c2N,-43
5,CCCOc1ccc(-c2c(=O)n(O)c3ccccc3[n+]2[O-])cc1,-6.65
6,BrC(=C\c1ccccc1)/C=N/n1cnnc1,-26.2
7,Cc1ccc(C#CC[N+]2(CC#Cc3ccc(C)cc3)CCCCC2)cc1,-38.5
8,CN1C/C(=C/c2cccnc2)C(=O)/C(=C/c2cccnc2)C1,11
9,CC(C)N1C/C(=C/c2cccnc2)C(=O)/C(=C/c2cccnc2)C1,-31.7
10,Cc1cccc(OCc2nc3ccccc3n2C)c1,1.51
11,O=S(=O)(c1ccc(F)cc1)c1snnc1-c1ccccc1,-12.4
12,CCCOc1ccc(C(=O)C(CN2CCCC2)c2ccccc2)cc1 (configuration not stated),-37.2
13,O=C(/C=C/c1ccccc1Cl)NC1CCCCC1,8.1
14,O=C(CSc1ccc(Cl)cc1)NC1CCCC1,-1.8
15,O=C(CCCN1C(=O)S/C(=C\c2ccccc2)C1=O)NNC(=O)c1ccccc1O,-9.65
16,N/C(=N\OC(=O)c1ccccc1Cl)c1ccccn1,-32.8
17,Cc1ccc(C(=O)c2no[n+]([O-])c2C(=O)c2ccc(C)cc2)cc1,-26.9
18,CN(C)c1ccc(/C=N\NC(=O)c2cccc3cc[nH]c23)cc1,1.73
19,CCOC(=O)N1CCN(C(=O)c2ccc(Cn3c(=S)[nH]c4ccc(Br)cc4c3=O)cc2)CC1,-20.7
20,CCC(=O)N1CCN(c2ccc(Cl)cc2NC(=O)c2ccc([N+](=O)[O-])o2)CC1,-43.4
21,Cn1c(/C(C#N)=C/c2ccc(-c3ccc(S(N)(=O)=O)cc3)o2)nc2ccccc21,-11.6
22,Clc1c(-c2ccccc2)nc2ccccn12,4.22
23,Cc1cc(N2CCOCC2)n2ncc(-c3ccccc3Cl)c2n1,-2.42
24,Cc1cc(C(=O)CN2C(=O)c3ccccc3S2(=O)=O)c(C)n1-c1ccccc1,-2.78

row,Compound,"activity change, negative = inhibition [%]"
1,C#Cc1cccc(NC(=O)CSc2nnc(-c3ccc(C(F)(F)F)cn3)o2)c1,7.2
2,Cc1ccc2c(c1)Oc1ccc(NC(=O)CCl)cc1C(=O)N2,-38.9
3,Cc1ccc(CC(=O)Nc2ccc(Cl)cn2)cc1,7.43
4,CCCN(CC(=O)Nc1ccccc1C)C(=O)CCl,-20.5
5,CS(=O)(=O)c1ccc2nc(NC(=O)c3ccccc3Br)sc2c1,13.2
6,O=C(c1ccc(F)cc1)C(CN1CCOCC1)c1ccccc1 (configuration not stated),-21.3
7,COc1cc(CN2CCC(Cc3ccccc3)CC2)cc(OC)c1OC,7.73
8,COc1ccc(S(=O)NC2CCCCC2)c(OC)c1C (configuration not stated),-5.41
9,CC(=O)c1ccc(S(=O)(=O)N2CCN(C(=O)/C=C/c3ccc4ccccc4n3)CC2)cc1,-3.46
10,COc1ccc(NC(=O)c2cc3ccccc3[nH]2)cc1,3.96
11,COc1ccc2cc3cc(C(=O)NCCc4ccc(OC)c(OC)c4)oc3nc2c1,-18.4
12,Cc1cc(O)ccc1Nc1nc(-c2cccnc2)cs1,3.74
13,CCOC(=O)C1CCCN(C(=O)C2CCN(S(=O)(=O)CC)CC2)C1 (configuration not stated),1.71
14,CCOc1ccc(OCc2ccc(C(=O)N/N=C(\C)c3ccccn3)cc2)cc1,-39.2
15,CCOC(=O)c1ccc(NC(=O)Cc2cccs2)cc1,-16.7
16,CCc1ccc(Nc2nc(C)cc(C)n2)cc1,-3.27
17,CCOC(=O)c1ccc(NC(=O)CC2SCCNC2=O)cc1 (configuration not stated),-0.676
18,COc1ccccc1-c1nnc(-c2ccc(C)cc2)o1,-5.25
19,COCCNC(=O)c1cc2sc3ccccc3c2s1,8.29
20,O=C(N/N=C/c1cc(Cl)ccc1O)c1ccncc1,-30.2
21,COc1cc2nc(SCC(=O)NCc3ccco3)n(Cc3ccc(Cl)cc3)c(=O)c2cc1OC,-14.3
